Each structure is given as a SMILES string. Among all 290,000 compounds or so, about 3,000 (1%) were called active. The sample holds actives, similar compounds and a random draw of the others, so the mix is not that of the screen. Cut-off read from the data, not from the text of the source: active = inhibition mostly above about 36% (no sharp cut-off); inactive = mostly below about 34%.

The values that follow come from PubChem BioAssay AID1578 (Sanford-Burnham Center for Chemical Genomics, 2009).

The assay in a line: inhibition of NOD1-driven NF-kB reporter – cell-based, luminescence, uHTS, primary screen (AID 1578).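 Note: HEK-293T reporter cells stimulated with the NOD1 agonist gamma-tri-DAP.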 The following applies: NOD1-driven NF-kB luciferase reporter cells, at 4 µM, hits give high values.
In general, inhibition refers to the change of the read-out against control, counted positive when it falls. For the compound `O=C(NCc1cn2ccccc2n1)c1ccccc1`, the inhibition is -22.2% (inactive).

Turning to `O=S(=O)(c1ccc(F)cc1)N1CCN(CC(O)COc2ccccc2F)CC1` (stereo unspecified), the inhibition is -0.6% (inactive).

Regarding `COCC(=O)N1CCC(n2nnc3cc(C(F)(F)F)ccc32)CC1`, the inhibition was -11.5% (inactive).

Consider `Nc1nc(CSCc2ccccc2)nc(N2CCOCC2)n1`, for which the inhibition is 2% (inactive).

For `COc1ccc(-n2c(Cc3cccn3C)nnc2SCC(=O)Nc2ccccc2C)cc1`, the inhibition is 57% (active).

For `CN1C/C(=C/c2cccnc2)C(=O)/C(=C/c2cccnc2)C1`, the inhibition was 37% (inactive).

Regarding `O=C1c2ccccc2C(=O)N1c1ncc(Cc2ccc(Cl)cc2)s1`, the inhibition is 25.4% (inactive).

`Cc1cc(C(=O)CN2C(=O)C(=O)N(Cc3ccccc3)C2=O)c(C)n1CC1COc2ccccc2O1` (stereo unspecified): the inhibition was 27.8% (inactive).

For the compound `Cc1ccc(S(=O)(=O)Nc2ccccc2N2CCOCC2)cc1`, the inhibition was -11.5% (inactive).

Consider `CCOc1ccc(NS(=O)(=O)c2ccc(NS(=O)(=O)c3cccs3)cc2)cc1`, for which the inhibition was -17.3% (inactive).

Take `c1ccc(-c2ccc(-c3nc(-c4ccncc4)no3)cc2)cc1`: the inhibition was 28.9% (inactive).

Consider `Cc1ccc(C(=O)CCC(=O)Nc2ccc(Cl)c(S(=O)(=O)Nc3cccc(Cl)c3)c2)cc1`, for which the inhibition was 19.9% (inactive).

Take `O=C(c1ccc(S(=O)(=O)Cc2cc(F)ccc2F)c([N+](=O)[O-])c1)N1CCCC1`: the inhibition is 5% (inactive).

As for `CCC(C)Sc1nc(O)c(Cc2ccccc2)c(=O)[nH]1` (stereo unspecified), the inhibition was 6.4% (inactive).

Take `O=C1c2ccccc2-c2c1cccc2C(=O)N1CCCCCC1`: the inhibition is 0.4% (inactive).

With `Cc1ccc(Nc2nc(CSc3nnc(-c4cccnc4)n3-c3ccccc3F)cs2)cc1`, the inhibition is 18.9% (inactive).

In the case of `Cc1ccc(S(=O)(=O)N(C)C)cc1NC(=O)CN1C(=O)NC2(CCCCCC2)C1=O`, the inhibition is -38.1% (inactive).

Take `CC(C)NC(=O)CSc1nc(N)c(-c2ccccc2)c(=O)[nH]1`: the inhibition is 7.6% (inactive).

Regarding `Oc1ccc(-c2cn3ccccc3n2)cc1`, the inhibition was -2% (inactive).

Take `CN1CCN(C(=O)CCC(=O)O)CC1`: the inhibition was -14.8% (inactive).

Turning to `Cc1nn(C(C)(C)C)c(OC(=O)c2cccs2)c1Sc1ccccc1`, the inhibition is 68.5% (active).

With `C[C@@H]1C=C(C(=O)NCc2ccccc2)O[C@H](OCc2ccc(CO)cc2)C1`, the inhibition was -6.2% (inactive).

As to `COc1ccccc1-c1noc(-c2cc(OC)c(OC)c(OC)c2)n1`, the inhibition is -24% (inactive).

`COC(=O)c1c(N)sc(C(=O)NCCc2ccccc2)c1C`: the inhibition was 69.8% (active).

As to `O=C(NCCCCc1ccccc1)Nc1ccc(F)cc1`, the inhibition was -30.8% (inactive).

As for `O=C(CSCc1ccc(Cl)cc1)Nc1ccccc1O`, the inhibition was -40% (inactive).
